Drawing on PubChem BioAssay (EPA / NIEHS), this text covers outcome and AC50 for 19 molecules.

Results filed as inconclusive are left out. The source holds several records for some structures; these can differ, active in one and inactive in another. Calls of active or inactive are those of the source. How the source made its calls, unless noted: active means hit-call score of the fitted dose curve at least 0.9, where 1 is the maximum; inconclusive means response in the unintended direction; inactive means score below 0.9.

The target in assay [1] is Thyroid hormone receptor alpha (Rattus norvegicus) + Thyroid hormone receptor beta (Rattus norvegicus) (UniProt P18113+P63059). Briefly: TOX21_TR_LUC_GH3_Agonist_Followup: Tox21 GH3 Thyroid Hormone Receptor Agonism Luciferase Follow-Up Assay (AID 2283939). In outline:
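Agonist-mode confirmatory run: 15 concentrations (5 nM to 92 uM final) on GH3 rat pituitary cells, 24 h at 37C/5% CO2, T3 as positive control. Luminescence read with ONE-Glo after 30 min.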

In another assay the target is THRA (gene 7067) (UniProt P10827). Kind of assay: TOX21_TRA_COA_Agonist_Followup_ratio: Tox21 Thyroid Hormone Receptor alpha Agonism through Coactivator Recruitment Follow-Up Assay, Ratio (AID 2283948; active means hit-call score of the fitted dose curve at least 0.9, where 1 is the maximum; inactive means score below 0.9). In outline: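 Follow-up specificity assay in which TRα ligand-binding domain, expressed as a GST fusion, recruits a fluorescein-labelled SRC-2 peptide. Energy transfer from a terbium anti-GST antibody gives the acceptor/donor ratio, fitted upward relative to DMSO.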
THRA (gene 7067), sequence (P10827 whole entry, looked up, the tested form may be a part): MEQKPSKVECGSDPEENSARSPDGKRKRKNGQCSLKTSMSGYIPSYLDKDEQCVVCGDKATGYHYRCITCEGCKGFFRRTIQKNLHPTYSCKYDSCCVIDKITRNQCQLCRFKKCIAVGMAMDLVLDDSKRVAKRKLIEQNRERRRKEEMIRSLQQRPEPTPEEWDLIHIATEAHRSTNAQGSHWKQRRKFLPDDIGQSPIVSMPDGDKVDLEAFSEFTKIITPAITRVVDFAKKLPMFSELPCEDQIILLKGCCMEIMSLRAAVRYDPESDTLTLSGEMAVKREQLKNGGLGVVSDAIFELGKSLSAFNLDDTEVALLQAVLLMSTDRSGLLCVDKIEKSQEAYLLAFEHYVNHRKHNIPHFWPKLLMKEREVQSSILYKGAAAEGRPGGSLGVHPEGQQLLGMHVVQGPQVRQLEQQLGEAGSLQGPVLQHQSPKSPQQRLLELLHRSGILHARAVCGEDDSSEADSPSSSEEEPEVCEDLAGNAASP

For assay [2], the target named is THRB (gene 7068) (UniProt P10828). Kind of assay: TOX21_TRB_BLA_Agonist_Followup_ratio: Tox21 Thyroid Hormone Receptor beta Agonism Beta-lactamase (BLA) Follow-Up Assay, Ratio (AID 2283954). In outline:
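Agonist mode: compounds (11-point, triplicate) incubated 18 h with HEK293T cells carrying GAL4-DBD/human TRβ-LBD and UAS-β-lactamase. Blue/green (460/530 nm) FRET ratio read after 2 h CCF4-AM loading; CellTiter-Glo viability run in the same plates.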

Assay [3] has the same target. Briefly: TOX21_TRB_COA_Agonist_Followup_ratio: Tox21 Thyroid Hormone Receptor beta Agonism through Coactivator Recruitment Follow-Up Assay, Ratio (AID 2283963; active means hit-call score of the fitted dose curve at least 0.9, where 1 is the maximum; inactive means score below 0.9). In outline: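 GST-TRb LBD 5.0 nM + 0.10% BSA + cpd; add fluorescein-SRC-2 200 nM / Tb anti-GST Ab 2 nM; TR-FRET ex 340, em 520:495; norm DMSO 0%, T3 100%.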
For assay [4], the target named is Retinoic acid receptor RXR-alpha (Homo sapiens) (UniProt P19793). Kind of assay: TOX21_TR_RXR_BLA_Agonist_Followup_ratio: Tox21 Thyroid Hormone Receptor beta Retinoid X Receptor alpha (RXRa) Agonism Beta-lactamase (BLA) Follow-Up Assay, Ratio (AID 2283968). The method, boiled down:
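Agonism is scored as an increase in the 460:530 nm beta-lactamase substrate ratio over DMSO in RXRa-UAS-bla HEK293T cells exposed for 16 h to 11 compound concentrations.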

The nature of assay [5]: TOX21_TR_RXR_BLA_Agonist_Followup_viability: Viability Assessment in the Tox21 Thyroid Hormone Receptor beta Retinoid X Receptor alpha (RXRa) Agonism Beta-lactamase (BLA) Follow-Up Assay (AID 2283970). The method, boiled down:
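Luminescent ATP read (CellTiter-Glo) after 16h exposure of RXRa-UAS-bla HEK293T cells at 37C/5% CO2. Activity normalized to DMSO; signal loss scored as reduced viability.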

Assay [6] addresses Nucleoli Translocation, AR (gene 367) (UniProt P10275). Kind of assay: UPITT_HCI_U2OS_AR_TIF2_Nucleoli_Antagonist: University of Pittsburgh U2OS Androgen Receptor-Transcriptional Intermediary Factor 2 (AR-TIF2) Antagonism High Content Imaging Assay for Nucleoli Translocation (AID 2283997). In outline: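 Antagonism is read as loss of nucleolar AR-RFP signal relative to DHT, imaged in U2OS cells also carrying GFP-TIF2. Compounds screened at 20 uM final, 0.2% DMSO; primary actives retested in triplicate.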

The target is the same in assay [7]. Briefly: UPITT_HCI_U2OS_AR_TIF2_Nucleoli_Agonist: University of Pittsburgh U2OS Androgen Receptor-Transcriptional Intermediary Factor 2 (AR-TIF2) Agonism High Content Imaging Assay for Nucleoli Translocation (AID 2283998). In outline: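 Readout is red (AR-RFP) fluorescence localized to nucleoli, measured by high-content imaging and analysed for increase relative to DMSO. Compound series spanned 0.195 to 50 uM final in 0.5% DMSO.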

Assay [8] has as its target Ratio of Nucleoli Translocation and Cytoplasm, AR (gene 367) (UniProt P10275). Kind of assay: UPITT_HCI_U2OS_AR_TIF2_Nucleoli_Cytoplasm_Ratio_Antagonist: University of Pittsburgh U2OS Androgen Receptor-Transcriptional Intermediary Factor 2 (AR-TIF2) Antagonism High Content Imaging Assay for Ratio of Nucleoli Translocation and Cytoplasm (AID 2283999).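 Further: antagonists lower the DHT-driven ratio of nucleolar to cytoplasmic red signal.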 In outline: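 This antagonist-mode endpoint tracks AR-RFP localisation, the nucleolus-to-cytoplasm intensity ratio, in TIF2-GFP-coexpressing U2OS cells. DMSO stays at or below 0.5%; testing spans 20 uM single-dose and 0.195–50 uM series, with DHT setting the activity baseline.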

Assay [9] shares this target. Briefly: UPITT_HCI_U2OS_AR_TIF2_Nucleoli_Cytoplasm_Ratio_Agonist: University of Pittsburgh U2OS Androgen Receptor-Transcriptional Intermediary Factor 2 (AR-TIF2) Agonism High Content Imaging Assay for Ratio of Nucleoli Translocation and Cytoplasm (AID 2284000).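 Further: hits raise the red nucleolar to cytoplasm ratio above vehicle.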 The method, boiled down:
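Compounds tested at 20 uM final in primary screen (0.2% DMSO) and 0.195-50 uM final in dose-response (0.5% DMSO). Imaging of human U2OS cells bearing RFP-AR and GFP-TIF2; endpoint is nucleoli/cytoplasm red signal ratio, positive direction relative to DMSO.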

A short description of assay [10]: TOX21_PR_LUC_Followup_Antagonist_viability: Viability Assessment in the Tox21 HEK293 Progesterone Receptor (PR) Antagonism Luciferase Follow-Up Assay (AID 2283940). In outline:
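Loss of CellTiter-Glo ATP signal indicates cytotoxicity in HEK293-PR-A-luc cells grown in 10% charcoal-stripped FBS medium, seeded 3,000 per well and incubated 16 h with compound at 37C.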

Assay [11] is described as follows: TOX21_PR_LUC_Followup_Agonist_viability: Viability Assessment in the Tox21 HEK293 Progesterone Receptor (PR) Agonism Luciferase Follow-Up Assay (AID 2283941).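 Further: loss of signal means cytotoxicity so actives lower viability.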 In outline: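 Seeding: HEK293-PR-A-luc, 3,000 cells/well, 5 h at 37C. Treatment: compound in DMSO, 16 h, 37C. Read: CellTiter-Glo ATP luminescence, signal loss taken as lower viability.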
A short description of assay [12]: CCTE_Harrill_HTTr_Viability_MCF7: CCTE's 6-hour Cell Viability Assessment for the High-Throughput Transcriptomics (HTTr) Platform, in MCF-7 cells cultured in DMEM + 10% fetal bovine serum, Harrill Lab (AID 2284010; active means hit-call score of the fitted dose curve at least 0.9, where 1 is the maximum; inactive means score below 0.9). The method, boiled down: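 Eight-point concentration series, six-hour exposure. Propidium iodide exclusion imaged to assess membrane integrity as a cytotoxicity readout; bidirectional fitting was done with DMSO as negative control and activity baseline.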

A short description of assay [13]: CCTE_Harrill_HTTr_Apoptosis_MCF7: CCTE's 6-hour Apoptosis Assessment for the High-Throughput Transcriptomics (HTTr) Platform, in MCF-7 cells cultured in DMEM + 10% fetal bovine serum, Harrill Lab (AID 2284011; active means hit-call score of the fitted dose curve at least 0.9, where 1 is the maximum; inactive means score below 0.9). The method, boiled down:
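MCF-7 (DMEM + 10% FBS), 384-well; 8-pt dilution series, 6 h chemical exposure; caspase-3/7 activation via CellEvent Caspase 3/7 Green, HCI; bidirectional fit vs DMSO.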

Assay [14] in a line: CCTE_Harrill_HTTr_CellCount_MCF7: CCTE's Cell Proliferation Assessment for the High-Throughput Transcriptomics (HTTr) Platform, Harrill Lab (AID 2284012).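 Further: count of Hoechst-stained nuclei per well by high-content imaging in MCF-7 cells; cells exposed to compound for six hours; intended direction is loss of nuclei count meaning fewer cells.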 In outline:
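For this full-screen endpoint, MCF-7 cultures received eight compound dilutions for six hours. Well nuclei counts from Hoechst imaging were analyzed relative to DMSO.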

Assay [15] can be described thus: CCTE_Shafer_MEA_acute_spike_number: CCTE's Neural Acute Assay for Total Number of Spikes, Shafer Lab (AID 2284008; active means hit-call score of the fitted dose curve at least 0.9, where 1 is the maximum; inactive means score below 0.9;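 on AC50: curve fitted for decrease in spike count so AC50 reflects inhibitors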). In outline: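 Read-out is the total spike count over 40 min, expressed as percent change from each well's own pre-treatment baseline and fitted in the loss direction against DMSO. Rat cortical neurons were exposed at 0.03-40 uM on DIV 13 or 15.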
The nature of assay [16]: CCTE_Shafer_MEA_acute_burst_number: CCTE's Neural Acute Assay for Single-Electrode Bursts, Shafer Lab (AID 2284013; active means hit-call score of the fitted dose curve at least 0.9, where 1 is the maximum; inactive means score below 0.9). The method, boiled down:
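Primary rat cortical neurons on 16-electrode MEA wells, DIV 13 or 15, exposed to compound (0.03-40 uM; ≥3 wells); 40-min recordings at 37 C before and after treatment. Burst count expressed as percent change from baseline, DMSO as negative control.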

For another assay, the system named is DIO1 (gene 1733). Kind of assay: CCTE_GLTED_hDIO1: CCTE's human Deiodinase 1 (DIO1) Inhibition Assay, Great Lakes Toxicology and Ecology Division (GLTED) Lab (AID 2283987).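 Further: isolated human DIO1 enzyme in a cell-free setup rather than cells; enzyme activity read as free iodide liberated from substrate via Sandell-Kolthoff colorimetry.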 The method, boiled down:
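Inhibition of human deiodinase 1 is scored as reduced iodide liberation after a 3 h enzyme–chemical incubation, detected colorimetrically by the Sandell-Kolthoff reaction against DMSO controls.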

Retinoic acid receptor RXR-alpha (Homo sapiens), sequence (P19793 whole entry, looked up): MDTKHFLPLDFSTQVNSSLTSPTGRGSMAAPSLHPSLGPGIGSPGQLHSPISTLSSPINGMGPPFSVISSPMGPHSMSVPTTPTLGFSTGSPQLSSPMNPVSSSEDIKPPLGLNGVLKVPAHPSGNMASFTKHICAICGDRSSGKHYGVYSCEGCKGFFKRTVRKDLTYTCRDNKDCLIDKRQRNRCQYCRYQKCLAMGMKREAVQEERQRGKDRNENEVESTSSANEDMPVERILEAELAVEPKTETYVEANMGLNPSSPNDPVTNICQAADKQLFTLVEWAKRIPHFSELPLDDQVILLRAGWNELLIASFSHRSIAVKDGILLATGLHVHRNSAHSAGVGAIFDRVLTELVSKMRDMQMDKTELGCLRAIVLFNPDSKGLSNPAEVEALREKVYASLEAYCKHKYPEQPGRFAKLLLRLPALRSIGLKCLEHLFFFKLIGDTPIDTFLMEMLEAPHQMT
THRB (gene 7068), sequence (P10828 whole entry, looked up, the tested form may be a part): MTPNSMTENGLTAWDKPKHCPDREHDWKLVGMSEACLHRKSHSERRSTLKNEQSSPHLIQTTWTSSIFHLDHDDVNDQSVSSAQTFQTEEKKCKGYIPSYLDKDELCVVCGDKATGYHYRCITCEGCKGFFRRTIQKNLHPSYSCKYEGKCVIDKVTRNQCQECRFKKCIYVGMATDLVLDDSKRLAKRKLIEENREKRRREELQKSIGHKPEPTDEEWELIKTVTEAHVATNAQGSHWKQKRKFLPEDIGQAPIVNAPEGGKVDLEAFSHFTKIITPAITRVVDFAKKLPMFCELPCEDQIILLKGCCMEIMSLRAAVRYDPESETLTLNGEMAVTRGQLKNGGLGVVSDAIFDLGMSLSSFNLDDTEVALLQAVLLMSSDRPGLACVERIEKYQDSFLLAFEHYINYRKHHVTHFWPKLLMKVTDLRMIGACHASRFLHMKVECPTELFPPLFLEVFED
Ratio of Nucleoli Translocation and Cytoplasm, AR (gene 367), sequence (P10275 whole entry, looked up): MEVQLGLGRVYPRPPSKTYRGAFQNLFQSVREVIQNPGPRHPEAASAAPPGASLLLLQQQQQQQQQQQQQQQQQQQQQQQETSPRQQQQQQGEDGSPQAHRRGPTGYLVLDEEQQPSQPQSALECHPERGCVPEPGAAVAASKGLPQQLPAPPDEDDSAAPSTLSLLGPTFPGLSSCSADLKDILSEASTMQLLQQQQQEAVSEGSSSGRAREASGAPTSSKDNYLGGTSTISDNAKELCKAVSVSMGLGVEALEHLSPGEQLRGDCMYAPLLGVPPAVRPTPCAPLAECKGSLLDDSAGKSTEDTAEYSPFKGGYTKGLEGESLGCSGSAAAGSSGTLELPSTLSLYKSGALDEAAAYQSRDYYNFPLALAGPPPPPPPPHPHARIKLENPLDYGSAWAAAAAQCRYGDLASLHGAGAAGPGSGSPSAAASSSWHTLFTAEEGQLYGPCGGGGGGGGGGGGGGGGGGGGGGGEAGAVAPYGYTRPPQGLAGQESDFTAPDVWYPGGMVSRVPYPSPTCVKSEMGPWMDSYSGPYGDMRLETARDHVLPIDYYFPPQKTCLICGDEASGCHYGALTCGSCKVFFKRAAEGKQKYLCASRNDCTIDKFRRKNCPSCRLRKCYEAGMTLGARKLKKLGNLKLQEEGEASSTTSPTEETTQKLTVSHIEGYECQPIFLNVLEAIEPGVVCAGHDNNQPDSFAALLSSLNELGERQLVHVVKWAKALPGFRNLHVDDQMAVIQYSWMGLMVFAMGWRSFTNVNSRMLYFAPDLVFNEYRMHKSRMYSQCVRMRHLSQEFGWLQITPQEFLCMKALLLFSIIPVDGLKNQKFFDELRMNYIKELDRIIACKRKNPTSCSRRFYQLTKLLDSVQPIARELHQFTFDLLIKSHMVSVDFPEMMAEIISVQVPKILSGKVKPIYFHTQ
Nucleoli Translocation, AR (gene 367), sequence (P10275 whole entry, looked up): as above
Thyroid hormone receptor alpha (Rattus norvegicus) + Thyroid hormone receptor beta (Rattus norvegicus), sequence (P63059 whole entry, looked up): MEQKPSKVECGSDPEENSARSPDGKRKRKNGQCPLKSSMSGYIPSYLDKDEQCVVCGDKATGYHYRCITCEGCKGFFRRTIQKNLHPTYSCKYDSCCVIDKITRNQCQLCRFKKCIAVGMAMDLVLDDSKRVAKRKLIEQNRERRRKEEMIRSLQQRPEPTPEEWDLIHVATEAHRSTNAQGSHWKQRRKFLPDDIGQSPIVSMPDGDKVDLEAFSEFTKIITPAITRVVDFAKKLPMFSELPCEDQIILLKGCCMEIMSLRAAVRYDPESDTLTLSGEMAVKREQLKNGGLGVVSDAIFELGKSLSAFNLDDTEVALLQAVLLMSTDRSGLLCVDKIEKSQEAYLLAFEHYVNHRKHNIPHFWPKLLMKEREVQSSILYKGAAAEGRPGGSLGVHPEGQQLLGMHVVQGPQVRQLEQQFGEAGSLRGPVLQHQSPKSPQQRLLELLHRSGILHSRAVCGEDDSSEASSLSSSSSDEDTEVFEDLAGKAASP
Thyroid hormone receptor alpha (Rattus norvegicus) + Thyroid hormone receptor beta (Rattus norvegicus), sequence (P18113 whole entry, looked up): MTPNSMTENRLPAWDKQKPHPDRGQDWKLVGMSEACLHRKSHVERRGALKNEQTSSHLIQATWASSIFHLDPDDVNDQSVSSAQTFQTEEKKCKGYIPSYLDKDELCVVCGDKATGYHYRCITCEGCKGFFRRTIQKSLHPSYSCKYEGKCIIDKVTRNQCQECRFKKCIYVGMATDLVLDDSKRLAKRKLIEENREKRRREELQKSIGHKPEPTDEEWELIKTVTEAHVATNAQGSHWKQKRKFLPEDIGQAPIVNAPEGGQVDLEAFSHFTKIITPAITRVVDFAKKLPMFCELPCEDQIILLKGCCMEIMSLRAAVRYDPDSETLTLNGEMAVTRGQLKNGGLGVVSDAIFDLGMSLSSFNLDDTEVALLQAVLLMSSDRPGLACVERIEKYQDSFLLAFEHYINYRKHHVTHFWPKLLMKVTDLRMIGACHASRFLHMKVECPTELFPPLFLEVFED

For `Cc1cccc(C)c1[N+](=O)[O-]`, the result (in assay [1]; in the assay with THRA (gene 7067); with THRB (gene 7068) [2]; with THRB (gene 7068) [3]; in assay [4]; in assay [5]) was inactive.

As for `O=C[C@@H](O)[C@H](O)[C@H](O)CO`, the result in [6], in assay [7], in assay [8] and in assay [9] was inactive.

Broadly, the AC50 is the concentration giving half of the maximal activity seen. Turning to `CC(CCO)CCCC(C)(C)O` (configuration not stated), in assay [1], the AC50 was 1440 nM (active). The outcome (with THRA (gene 7067); with THRB (gene 7068) [3]; in assay [4]) was inactive.

As for `COC(=O)C1=C(C)NC(C)=C(C(=O)OCCN(C)Cc2ccccc2)C1c1cccc([N+](=O)[O-])c1` (configuration not stated), the result in [10], in assay [11], in assay [12] and in assay [13] was inactive.

On to `Nc1ccc(S(N)(=O)=O)cc1`, for which the result (with THRA (gene 7067); with THRB (gene 7068) [2]; with THRB (gene 7068) [3]; in assay [4]; in assay [5]; in assay [12]) was inactive. For the same molecule, the outcome in assay [13] and in assay [14] was inactive.

As to `C[C@H]1C[C@H]2[C@@H]3CCC4=CC(=O)C=C[C@]4(C)[C@@]3(F)[C@@H](O)C[C@]2(C)[C@@]1(O)C(=O)COP(=O)(O)O`, the result in assay [10] and in assay [11] was inactive.

Turning to `Nc1cc([N+](=O)[O-])ccc1O`, in assay [15], the AC50 is 2980 nM (active). The result in assay [16] was inactive.

With `CCCCCCCCCCCCCCCC(=O)OC[C@H](O)[C@H]1OC(=O)C(O)=C1O`, the AC50 in the assay with DIO1 (gene 1733) is 89600 nM (active). The call in assay [6], in [7], in assay [8] and in [9] was inactive.

Regarding `OC[C@H]1O[C@H](O[C@]2(CCl)O[C@H](CCl)[C@@H](O)[C@@H]2O)[C@H](O)[C@@H](O)[C@H]1Cl`, the molecule was classed as inactive in assay [15] and in assay [16].

On to `C[Si](O[Si](C)(C)C)O[Si](C)(C)C`, for which the result in assay [6] was inactive.

Turning to `c1ccc2[nH]ccc2c1`, the outcome in assay [6], in assay [7], in assay [8], in assay [9], in assay [12] and in [13] was inactive. Moreover, the molecule was classed as inactive in assay [14]. For the same molecule, the AC50 in [13] is 55300 nM (active).

In the case of `C=C[Si](OCC)(OCC)OCC`, the call in [15] and in [16] was inactive.

In the case of `C[C@]12CC[C@H]3[C@@H](CCC4=CC(=O)CC[C@@]43C)[C@@H]1CC[C@@H]2C(=O)CO`, the result in assay [10], in assay [11], in [12] and in assay [13] was inactive.

Turning to `O=C(Oc1ccccc1)c1ccc(O)cc1`, the molecule was called inactive in [11].

As to `O=Nc1ccc(Nc2ccccc2)cc1`, the AC50 in assay [6] is 2560 nM (active); in assay [8], 2510 nM (active). Moreover, the outcome in [7], in assay [9], in assay [12] and in [13] was inactive.

With `CCC(=O)OCc1ccccc1`, the molecule was called inactive in [15], in [12], in [13], in assay [14] and in assay [16].

`CN(C)C(=N)N=C(N)N`: the outcome in assay [15], in [12], in assay [14] and in assay [16] was inactive.

Consider `CCCCC[Si](OCC)(OCC)OCC`, for which the molecule was called inactive in assay [6] and in assay [9].

Take `CCN(CC)c1ccc(C(=C2C=CC(=[N+](CC)CC)C=C2)c2ccc(S(=O)(=O)O)cc2S(=O)(=O)[O-])cc1`: the molecule was called inactive in assay [6] and in [9].
